# Results from PubChem BioAssay (NCI).
# This is part of a sample that, as a whole, favours compounds with a hit. Of some 83,000 tested, about 20% had one in any assay.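 Percent growth is the endpoint: 0 to 100 indicates growth inhibition (40 means 60% inhibition), 0 means no net growth, and negative values indicate cell death.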 Values without a mark were called inactive. Activity calls are given as the source filed them.
# Test system: KM12 colon
# Test: NCI-60 one-dose screen, 48 h (100 = growth as untreated, 0 = no growth, -100 = all killed)
# Conditions: 10 µM unless noted
# Method: Growth inhibition of the KM12 human tumor cell line is measured as a screen for anti-cancer activity. Cells are grown in 96 well plates and exposed to the test compound for 48 hours. Compounds are tested at a single concentration, which is 10^-5 M for most compounds. The reported endpoint is percent growth (GI% or GIPRCNT), where numbers from 0 - 100% represent growth inhibition, and numbers from -100% - 0 represent cell death. For example, a value of 40 represents 60% growth inhibition. A value of 0 means no net growth occurred over the course of the experiment. A value of -40 indicates 40% of cells at the beginning of the experiment died by the end of the experiment. A value of -100 means all cells are dead at the end of the experiment.
# NCI-60 Human Tumor Cell Lines Screen was performed using the standard one-dose NCI protocol, which is described in more detail at https://dtp.cancer.gov/discovery_development/nci-60/default.htm.
# Compounds with GIPRCNT values below 10 were considered active. Activity score was based on GIPRCNT using the following formula: […]
# Score is 0 for GIPRCNT values of 100 or above, 50 for GIPRCNT values of 0, and 100 for GIPRCNT values of -100.
row,Structure (SMILES),growth
1,CC(C)(C)C(=O)OCOP(=O)(NCc1ccccc1)C1CCCN(O)C1=O (stereo not given),-7.5% (active)
2,COC(=O)[C@@H](C)C[C@H](Cc1ccccc1)NC(=O)c1csc([C@@H](C[C@H](C(C)C)N(C)C(=O)C2(NC(=O)[C@H]3CCCCN3C)CCC2)OC(C)=O)n1,5.71% (active)
3,COc1ccc2c(c1)c(-c1nc(-c3cn(C)c4ncccc34)cs1)cn2CCN1CCOCC1,22.7%
4,COC(=O)[C@@H](C)C[C@H](Cc1ccccc1)NC(=O)c1csc([C@@H](C[C@H](C(C)C)N(C)C(=O)[C@@H](NC(=O)[C@H]2CCCCN2C)c2ccc(F)cc2)OC(C)=O)n1,-3.41% (active)
5,c1ccc(Nc2nc(-c3ccccc3)c[se]2)cc1,71.8%
6,CC(=O)O[C@H]1C(=O)[C@@]2(C)[C@H]([C@H](OC(=O)c3ccccc3)[C@]3(O)C[C@H](OC(=O)[C@H](OC(=O)OC[C@@H]4COC(C)(C)O4)[C@@H](NC(=O)c4ccccc4)c4ccccc4)C(C)=C1C3(C)C)[C@]1(OC(C)=O)CO[C@@H]1C[C@@H]2O,10.7%
7,CCC(CC)CC1(C)CC2(C)CCOC2OO1 (stereo not given),111%
8,COC(=O)[C@@H](C)C[C@H](Cc1ccccc1)NC(=O)c1csc([C@@H](C[C@H](C(C)C)N(C)C(=O)[C@@H](NC(=O)[C@H]2CCCCN2C)C(C)C)OC(C)=O)n1,4.46% (active)
9,O=C(O)c1ccc([S-])cc1.[Au+].c1ccc(CN2[CH-]N(Cc3ccccc3)C(c3ccccc3)=C2c2ccccc2)cc1,-26.1% (active)
10,COC(=O)[C@@H](C)C[C@H](Cc1ccccc1)NC(=O)c1csc([C@@H](C[C@H](C(C)C)N(C)C(=O)C2(NC(=O)[C@H]3CCCCN3C)CC2)OC(C)=O)n1,5.25% (active)
11,CN1CCC(O)(c2ccc(F)cc2)C(C(=O)c2ccc(F)cc2)C1 (stereo not given),105%
12,CCCCCCCCCCCCCC[P+](CCCCCC)(CCCCCC)CCCCCC,-100% (active)
13,CC12CCC=CC1CCC1C2CCC2(C)C(c3ccc(=O)oc3)CCC12O (stereo not given),-55.7% (active)
14,NC(=S)c1cn(C2OC(CO)C(O)C2O)c2ncnc(N)c12 (stereo not given),-14.9% (active)
15,COC(=O)[C@@H](C)C[C@H](Cc1ccccc1)NC(=O)c1nc([C@@H](C[C@H](C(C)C)N(C)C(=O)[C@@H](NC(=O)[C@H]2CCCN2C)C(C)C)OC(C)=O)sc1C,11.9%
16,Fc1c[c-]c(-c2ccccn2)c(F)c1.[CH3-].[Pt+2].c1ccc([PH+](c2ccccc2)c2ccccn2)cc1,10.4%
17,COc1ccc(/C=C\c2cc(OC)c(OC)c(OC)c2)cc1OCC(=O)Nc1nc2ccc(OC(F)(F)F)cc2s1,19.2%
18,CNC(=O)Oc1cccc(C(F)(F)F)c1,110%
19,CCOC(=O)[C@@H](C)C[C@H](Cc1ccccc1)NC(=O)c1nc([C@@H](C[C@H](C(C)C)N(C)C(=O)[C@@H](NC(=O)[C@H]2CCCCN2C)C(C)C)OC(C)=O)sc1CCOCc1ccccc1,-39.8% (active)
20,Cc1ccc(S(=O)(=O)C(Cl)(Cl)Cl)cc1,101%

row,Structure (SMILES),growth
1,Cn1cc(-c2csc(-c3cn(CCN4CCOCC4)c4ccc(F)cc34)n2)c2cccnc21,22.3%
2,CC(=O)O[C@H]1C(=O)[C@@]2(C)[C@H]([C@H](OC(=O)c3ccccc3)[C@]3(O)C[C@H](OC(=O)[C@H](OC(=O)OC[C@H]4COC(C)(C)O4)[C@@H](NC(=O)c4ccccc4)c4ccccc4)C(C)=C1C3(C)C)[C@]1(OC(C)=O)CO[C@@H]1C[C@@H]2O,11.9%
3,N#C[Se]CCN1C(=O)c2ccccc2C1=O,43%
4,CC1(C)[C@H](O)[C@H](F)C[C@@]2(C)Oc3ccc(C(=O)Nc4ccc5c(c4)NC(=O)C54CCN(CCCCC#N)CC4)cc3C[C@H]12,22%
5,COc1ccc(/C=C/c2cc(OC)c(OC)c(OC)c2)cc1NC(=O)/C=C/c1ccc(F)cc1,25%
6,O=C(Nc1ccc(O)cc1)C(Cl)(Cl)Cl,103%
7,C=C1C(=O)O[C@H]2[C@H]1CC/C(COC(=O)C(=O)c1cn(Cc3ccccc3)c3ccccc13)=C\CC[C@@]1(C)O[C@@H]21,-89.7% (active)
8,COC1CC2c3ccccc3C1C(C)=[N+]2C (stereo not given),104%
9,COC(=O)CCc1c[nH]c2ccc(N(CCCl)CCCl)cc12,86.6%
10,O=C(O)c1c(Cl)n(Cc2ccc(O)cc2)c2ccc(O)cc12,107%
11,Nc1cc2nc3ccccc3nc2cc1N,91.6%
12,Cc1ccc(Nc2nc3c(s2)C2=CC[C@@H]4[C@H](CC[C@]5(C)C(=O)CC[C@@H]45)[C@@]2(C)CC3)cc1,34.7%
13,CCOC(=O)[C@@H](C)C[C@H](Cc1ccccc1)NC(=O)c1csc([C@@H](C[C@H](C(C)C)N(C)C(=O)CNC(=O)[C@H]2CCCCN2C)OC(C)=O)n1,12%
14,[Cl][Hg][n]1c(-c2ccco2)nc2ccccc21,97.8%
15,COc1ccc(N(CC(=O)NCCC[Te]c2ccccc2)C(=O)CNC(=O)OC(C)(C)C)cc1,19.3%
16,C=CCCCCCCCCC(=O)[O-].C=CCCCCCCCCC(=O)[O-].[Zn+2],94.3%
17,c1cnc2[nH]cc(-c3csc(-c4cn(CCCCN5CCOCC5)c5ccccc45)n3)c2c1,24.1%
18,COc1ccc(Nc2ccnc3cc(Cl)ccc23)cc1CN(CCCl)CCCl,-62.6% (active)
19,Fc1ccc2c(c1)c(-c1nc(-c3c[nH]c4ncccc34)cs1)cn2CCN1CCOCC1,32.2%
20,COc1cc(/C=N/C2=C(C#N)C(c3ccco3)c3c(c4cc(C)ccc4oc3=O)O2)cc(OC)c1OC (stereo not given),81.4%
